The values that follow come from ChEMBL document CHEMBL1201862, “PubChem BioAssay data set” (2004).

Out of some 400,000 compounds screened, about 2,100 (0.53%) were called active. Roughly 14% stayed inconclusive and do not appear here. The rule behind the calls is not given here. This excerpt belongs to a sample that is enriched for actives.

Ataxin-2 (Homo sapiens), sequence (Q99700 whole entry): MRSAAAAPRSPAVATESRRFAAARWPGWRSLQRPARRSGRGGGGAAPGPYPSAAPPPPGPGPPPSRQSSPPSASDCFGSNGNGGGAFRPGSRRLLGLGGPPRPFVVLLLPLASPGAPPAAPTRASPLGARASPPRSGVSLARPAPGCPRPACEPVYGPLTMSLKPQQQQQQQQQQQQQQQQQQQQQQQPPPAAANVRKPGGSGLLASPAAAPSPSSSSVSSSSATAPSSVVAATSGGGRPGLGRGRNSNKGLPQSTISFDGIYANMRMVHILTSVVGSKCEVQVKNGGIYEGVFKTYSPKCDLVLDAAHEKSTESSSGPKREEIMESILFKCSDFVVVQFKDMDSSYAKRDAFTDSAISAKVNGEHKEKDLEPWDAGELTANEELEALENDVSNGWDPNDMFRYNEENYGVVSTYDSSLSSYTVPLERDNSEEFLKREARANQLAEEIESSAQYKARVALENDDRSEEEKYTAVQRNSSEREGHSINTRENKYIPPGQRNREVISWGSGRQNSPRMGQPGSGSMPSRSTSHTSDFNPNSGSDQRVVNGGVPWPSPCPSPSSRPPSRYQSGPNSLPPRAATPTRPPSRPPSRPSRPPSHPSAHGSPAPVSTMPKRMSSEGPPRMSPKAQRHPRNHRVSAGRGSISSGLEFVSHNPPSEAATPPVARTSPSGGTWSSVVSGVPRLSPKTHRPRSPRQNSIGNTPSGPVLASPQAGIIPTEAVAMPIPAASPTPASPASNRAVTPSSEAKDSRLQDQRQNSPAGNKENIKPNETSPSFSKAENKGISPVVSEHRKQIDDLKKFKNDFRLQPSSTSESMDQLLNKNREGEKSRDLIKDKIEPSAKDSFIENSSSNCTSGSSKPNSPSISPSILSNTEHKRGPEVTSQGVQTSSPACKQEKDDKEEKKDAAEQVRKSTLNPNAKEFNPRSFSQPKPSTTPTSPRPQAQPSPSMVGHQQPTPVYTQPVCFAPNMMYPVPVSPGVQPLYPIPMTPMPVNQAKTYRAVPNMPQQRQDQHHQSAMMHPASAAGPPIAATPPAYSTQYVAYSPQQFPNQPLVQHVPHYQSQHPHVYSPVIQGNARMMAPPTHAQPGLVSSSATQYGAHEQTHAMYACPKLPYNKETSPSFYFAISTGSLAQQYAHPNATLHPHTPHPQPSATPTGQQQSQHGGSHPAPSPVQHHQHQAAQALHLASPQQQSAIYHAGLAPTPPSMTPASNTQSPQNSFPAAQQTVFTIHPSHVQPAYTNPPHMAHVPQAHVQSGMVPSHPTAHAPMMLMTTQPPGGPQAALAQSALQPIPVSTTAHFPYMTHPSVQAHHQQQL

This assay concerns the target Ataxin-2 (Homo sapiens) (UniProt Q99700). Kind of assay: qHTS for Inhibitors of ATXN expression. Format: functional.
On to `Cc1cccn2c(=O)c3cc(C(=O)NC4CCCC4)c(=N)n(CCc4ccccc4)c3nc12`, for which the Potency result is “inactive”.

As to `COC(=O)Cc1cnc(NC(=O)CSc2nc(O)cc(C(C)C)n2)s1`, the Potency entry is “inactive”.

With `COc1ccc(/C=C2\Oc3cc(OCC(=O)N4CCC(C(=O)O)CC4)ccc3C2=O)c(OC)c1`, the Potency result is “inactive”.

With `COC(=O)CSc1nc(N)c2c3c(sc2n1)C(c1ccccc1)SC(c1ccccc1)C3` (configuration not stated), the Potency was 35.5 µM (active).

For the compound `CCCC/N=C1\C(=O)N(C)c2cccc3c(O)c4ccccc4c1c23`, the Potency result is “inactive”.

For the compound `O=C/C(=C\Nc1ccc(S(=O)(=O)CCO)cc1)c1nc2cc(Cl)ccc2o1`, the Potency entry was “inactive”.

For `Clc1ccc2c(N/N=C/c3cccc(Br)c3)ccnc2c1`, the Potency was 25.1 µM (active).

For `O=C(NCC1CCCCC1)C1(CC2CC(c3cccc(Br)c3)=NO2)CCNCC1` (configuration not stated), the Potency is 35.5 µM (active).

With `CC(C)n1/c(=N/C(=O)c2ccco2)c(C#N)cc2c(=O)n3ccccc3cc21`, the Potency entry was “inactive”.

As for `CC(=O)NC(Cc1ccccc1C)C(=O)NC1CCN(C(=O)NCc2ccccc2)CC1` (configuration not stated), the Potency result is “inactive”.

With `CCC[C@@H](CNC)NC[C@H](Cc1ccccc1)NCCCCc1ccccc1`, the Potency is 39.8 µM (active).

With `CCN1CCN(C(CC(C)C)c2nnnn2CS(=O)(=O)c2ccc(C)cc2)CC1` (configuration not stated), the Potency result was “inactive”.

Take `CCN(CC)c1ccc(/C=N/NC(=O)c2cccc(S(=O)(=O)Nc3ccccc3OC)c2)c(O)c1`: the Potency result is “inactive”.

As to `Cc1nnsc1C(=O)NNc1ccc(Cl)cc1`, the Potency result is “inactive”.

For `CCCCc1c(-c2ccccc2Br)ncn1CCc1ccccc1OC`, the Potency was 28.2 µM (active).

With `Cn1c(SCC(=O)NCC2CCCO2)ncc(C(=O)Nc2ccc(Cl)cc2)c1=O` (configuration not stated), the Potency is 35.5 µM (active).

In the case of `CCCc1cc(CNC(=O)C2CCC(=O)N(CCc3cccc(F)c3)C2)on1` (configuration not stated), the Potency is 35.5 µM (active).

As to `CC(=O)Nc1ccc(C2CC(c3ccc(Cl)cc3)=NN2c2ccccc2)cc1` (configuration not stated), the Potency result was “inactive”.

With `COc1ccccc1C(=O)N(Cc1cc2cc3c(cc2nc1N(C)C)OCO3)CC1CCCO1` (configuration not stated), the Potency result was “inactive”.

With `CCOCCCn1c(=N)c(C(=O)NCC2CCCO2)cc2c(=O)n3cccc(C)c3nc21` (configuration not stated), the Potency result was “inactive”.

With `CCCc1sc(N/N=C/c2ccccn2)nc1-c1ccc(Br)cc1`, the Potency was 17.8 µM (active).

Turning to `Cc1cccn2c(=O)c3cc(C#N)/c(=N\C(=O)c4ccccc4)n(Cc4ccco4)c3nc12`, the Potency entry is “inactive”.

Regarding `CN1CCC(NCCC(c2ccc(F)cc2)c2ccc(Cl)cc2)CC1` (configuration not stated), the Potency is 25.1 µM (active).

In the case of `COc1cc(/C=C\C(=O)Nc2cc(=O)n(C)c(=O)n2C)cc(OC)c1OC`, the Potency result was “inactive”.

Regarding `O=C(CCC1CCCC1)NNC(=O)c1ccc(F)cc1`, the Potency result was “inactive”.

On to `CCN(c1ccccc1)c1nc(=O)c2cccnc2s1`, for which the Potency entry is “inactive”.

Regarding `O=S(=O)(c1ccccc1)N1CCCN(S(=O)(=O)c2ccccc2)CC1`, the Potency result was “inactive”.

As to `COc1ccc(CNC(=O)CNS(=O)(=O)c2cccs2)cc1`, the Potency result was “inactive”.

With `O=C(CC1C(=O)NCCN1C(=O)Nc1ccccc1)Nc1ccc(F)cc1` (configuration not stated), the Potency entry was “inactive”.

Consider `Cc1cc(=O)oc2cc3c(cc12)OCCN3`, for which the Potency result was “inactive”.

As for `O=C(CCNC(=O)Cn1cnc2ccccc2c1=O)NCC1CCCO1` (configuration not stated), the Potency entry was “inactive”.

Turning to `CC(C)CN1C(=O)/C(=C/c2c[nH]nc2-c2ccccc2)SC1=S`, the Potency was 39.8 µM (active).

As to `O=[N+]([O-])c1ccc2c(c1)c1ccccc1n2CCO`, the Potency entry was “inactive”.

On to `CCC(=O)NC(c1ccc(OC)c(OC)c1)c1cc(Cl)c2cccnc2c1O` (configuration not stated), for which the Potency entry was “inactive”.

For `Cc1cc(C)n2nc(C(=O)OCC(=O)NC3CCS(=O)(=O)C3)nc2n1` (configuration not stated), the Potency entry is “inactive”.

On to `CN(/N=C/c1ccc(Br)o1)C1=NS(=O)(=O)c2ccccc21`, for which the Potency entry is “inactive”.

For `O=C(C=Cc1ccccc1)CC(c1ccccc1)N1CCOCC1` (configuration not stated), the Potency was 28.2 µM (active).

`COc1ccc(/C=C2\CCc3c2nc2ccccc2c3C(=O)O)cc1OC`: the Potency result was “inactive”.

For the compound `CCOC(=O)C1CCN(S(=O)(=O)c2cc3c(cc2C)NC(=O)CO3)CC1`, the Potency entry was “inactive”.

For the compound `CCCn1nc(NC(=O)c2ccco2)c2cc3ccccc3nc21`, the Potency result was “inactive”.

For `O=C(C#Cc1ccccc1)c1ccc([N+](=O)[O-])cc1`, the Potency is 25.1 µM (active).

Regarding `COc1ccc(C)cc1NC(=O)c1sc2ncnc(N3CCN(c4ccccn4)CC3)c2c1C`, the Potency result was “inactive”.

With `O=[N+]([O-])c1cccc(S(=O)(=O)NCC2CC3CCC2C3)c1` (configuration not stated), the Potency entry is “inactive”.

Take `NC(=S)N/N=C1\CCOc2ccc(Cl)cc21`: the Potency is 22.4 µM (active).

Take `Nc1c(C(=O)C2CC2)sc2nc(-c3ccccc3)cc(C(F)(F)F)c12`: the Potency entry is “inactive”.

Take `COc1ccc(OC)c(NC(=O)c2ccc(OC3CSC3)cc2)c1`: the Potency result is “inactive”.

Consider `c1ccc(-c2cn3c(n2)CCc2ccc4cccnc4c2-3)cc1`, for which the Potency is 39.8 µM (active).

As to `Nc1nc(-c2ccc(Cl)cc2)c(N=Nc2ccc(S(=O)(=O)N3CCOCC3)cc2)s1`, the Potency was 29.9 µM (active).

In the case of `Cc1cccn2c(=O)c3cc(C(=O)NCC4CCCO4)c(=N)n(CC4CCCO4)c3nc12` (configuration not stated), the Potency result was “inactive”.

As to `COc1ccc(CCNC(=O)c2ccc(-c3cccc([N+](=O)[O-])c3)o2)cc1OC`, the Potency result is “inactive”.

Consider `CC(C)(C)NC(=O)C(c1ccc(-c2ccccc2)cc1)N(C[C@H]1CC[C@@H]([C@@H]2CC[C@H](CO)O2)O1)C(=O)c1ccc(-c2ccccc2)cc1` (some centres not stated), for which the Potency was 35.5 µM (active).

Take `O=C(Nc1ccccc1)Nc1nc(-c2ccc(F)c(F)c2)cs1`: the Potency entry was “inactive”.

`O=C(Cc1ccccc1)N/N=C/c1cc(Br)cc(Cl)c1O`: the Potency entry was “inactive”.

Regarding `O=c1cc(-c2ccccc2)c2c(O)cc(O)cc2o1`, the Potency entry was “inactive”.

On to `CCN(C(=O)C(C)N1C(=O)/C(=C/c2ccco2)SC1=S)C1CCS(=O)(=O)C1` (configuration not stated), for which the Potency was 28.2 µM (active).

As for `O=[N+]([O-])c1cc2c(cc1/C=N/n1cnnc1)OCO2`, the Potency entry was “inactive”.

Take `COC(=O)c1ccc(COc2ccccc2OC)o1`: the Potency result is “inactive”.

Turning to `COc1cccc(Cn2c(=O)c3ccccc3n3nc(C)cc23)c1`, the Potency entry was “inactive”.

Take `CCCn1c(=N)c(C(=O)NC2CCCC2)cc2c(=O)n3cccc(C)c3nc21`: the Potency entry is “inactive”.

`COCc1cc(C)nc2sc(C(=O)Nc3ccc(C(C)=O)cc3)c(N)c12`: the Potency result is “inactive”.

For `Cc1[nH]c2ccccc2c1C1=CC(=O)C=CC1=O`, the Potency was 39.8 µM (active).

For the compound `O=[N+]([O-])c1cccc(C2CC(c3ccccc3)=NN2c2ccccc2)c1` (configuration not stated), the Potency result was “inactive”.

In the case of `CCOc1ccc2c(c1)C(N(CCN1CCOCC1)C(=O)Nc1ccccc1)CC(C)(C)O2` (configuration not stated), the Potency entry was “inactive”.

For `CCN(CC)CCN1C2=C(C(=O)CC(C)(C)C2)C(c2cccc(F)c2)C2=C1CC(C)(C)CC2=O`, the Potency result is “inactive”.

Regarding `CC(=O)c1c(COC(=O)c2ccc(C)cc2)nc2ccccc2[n+]1[O-]`, the Potency entry is “inactive”.

As for `CCC(C)n1c(=N)c(C(=O)NCc2ccccc2)cc2c(=O)n3cc(C)ccc3nc21` (configuration not stated), the Potency entry is “inactive”.

Regarding `CCOC(=O)c1ccc(NS(=O)(=O)c2c(C)n(C)c(=O)n(C)c2=O)cc1`, the Potency entry is “inactive”.

For the compound `Cc1cccc(NC(c2ccccc2C)c2ccc3ccc(C)nc3c2O)n1` (configuration not stated), the Potency result was “inactive”.

Turning to `CC1=CC(=Nc2c(C)n(C)n(-c3ccccc3)c2=O)C=C(C)C1=O`, the Potency was 35.5 µM (active).

Consider `COC(=O)/C(=C1/Oc2cc(C)oc(=O)c2S1)C(F)(F)F`, for which the Potency was 20 µM (active).

In the case of `Cn1nnnc1SCc1cccc2ccccc12`, the Potency result is “inactive”.

Take `c1ccc(-c2cn3nc(-c4ccccc4)c(-c4ccccc4)nc3n2)cc1`: the Potency result is “inactive”.

For the compound `N=c1c(C(=O)NC2CCCCC2)cc2c(=O)n3ccccc3nc2n1CC1CCCO1` (configuration not stated), the Potency entry was “inactive”.

As to `Cc1ccc2nc(-c3ccncc3)c(NC3CCCCC3)n2c1`, the Potency entry is “inactive”.

For the compound `CCOC(=O)C1=C(C)N=c2s/c(=C/c3ccc(OCC(=O)O)cc3)c(=O)n2C1c1ccc(OC)cc1OC` (configuration not stated), the Potency result is “inactive”.

Consider `COc1ccc(C2=CC(c3cccc(OC)c3)n3nnnc3N2)cc1` (configuration not stated), for which the Potency entry is “inactive”.

In the case of `COc1ccc(C/C(C)=N/NC(=S)Nc2ccccc2)cc1`, the Potency is 35.5 µM (active).

For `CCOC(=O)/C=C/C(=O)Nc1ccc(S(=O)(=O)Nc2nccs2)cc1`, the Potency entry was “inactive”.

`O=C(/C=C/c1cn(CC(O)CN2CCCCCC2)c2ccccc12)c1ccccc1` (configuration not stated): the Potency result was “inactive”.

With `CN(C)CCN/C=C1/C(=O)N(Cc2ccc3c(c2)OCO3)C(=O)c2ccccc21`, the Potency result is “inactive”.

For `O=C1OCCN1C(=O)[C@H]1[C@H](c2ccc(Cl)cc2)C(c2ccccc2)=NN1c1ccccc1`, the Potency entry was “inactive”.

Regarding `COc1ccc(C(=O)COc2ccccc2C#N)cc1`, the Potency entry is “inactive”.

As to `CC(NC(=O)c1ccc2ccccc2n1)c1ccc(S(N)(=O)=O)cc1` (configuration not stated), the Potency entry was “inactive”.

For `Oc1nc2ccccc2nc1/C=C/c1ccc(Cl)cc1`, the Potency entry was “inactive”.

In the case of `C=CCC[C@@H](Cc1ccc(F)cc1)C(=O)OC[C@H](Cc1c[nH]c2ccccc12)NC(=O)[C@@H](CC=C)CC(=O)NCCO`, the Potency was 39.8 µM (active).

Turning to `Brc1cccc(CSc2nnc(-c3ccncc3)o2)c1`, the Potency entry was “inactive”.

For `Cc1cc(N2CCN(C)CC2)nc2ccc(NC(=O)Nc3cccc(Cl)c3)cc12`, the Potency was 31.6 µM (active).

On to `CCCc1c(-c2ccccc2Br)ncn1Cc1ccccc1OC`, for which the Potency is 31.6 µM (active).

On to `CCCN1C2CCCC1CC(N=C(S)Nc1cccc(C)c1)C2` (configuration not stated), for which the Potency entry is “inactive”.

Consider `COc1cccc(C(=O)Oc2c(Sc3ccc(C)cc3)c(C)nn2C(C)(C)C)c1OC`, for which the Potency was 20 µM (active).

On to `CC(NC(=O)c1cc2c(=O)n3ccccc3nc2n(CC2CCCO2)c1=N)c1ccccc1` (configuration not stated), for which the Potency entry was “inactive”.

With `Cn1sc2ccccc2c1=O`, the Potency was 28.2 µM (active).

Regarding `CCCCN(C(=O)C1CCC(CNS(=O)(=O)c2cccc3nsnc23)CC1)c1ccccc1` (configuration not stated), the Potency is 39.8 µM (active).

For `COCOCCn1cc(CN2CCS(=O)(=O)N(Cc3ccc(-c4ccc(Cl)c(Cl)c4)cc3)C(C(C)C)C2=O)nn1` (configuration not stated), the Potency was 28.2 µM (active).

`Cn1cc(CN2CCN(Cc3ccc4c(c3)OCO4)CC2)c(-c2ccccc2F)n1`: the Potency result was “inactive”.

`COc1ccc(CSc2ncnc3sccc23)cc1F`: the Potency entry is “inactive”.

On to `COC(=O)c1ccc(NS(=O)(=O)c2ccc3c(c2)n(C)c(=O)n3C)cc1`, for which the Potency entry is “inactive”.
